Reference: ChEMBL document CHEMBL3988442, “University of Dundee, Small-Polar-MMV Screening Library” (2021)
Among all 66,000 compounds or so, about 960 (1.5%) showed an effect of 50% or more. The sample as a whole holds a higher share of strong results than the screen did.

Tested on: Trypanosoma brucei
Assay: Trypanosoma brucei 72 hour study
Format: functional, organism-based
Set-up: scale not given: in the data most compounds retested in dose-response had high values

Cc1nc(CN2CCO[C@@H]3CN(Cc4nccs4)C[C@@H]3C2)cs1.O=C(O)C(F)(F)F.O=C(O)C(F)(F)F
Percent Effect (30 µM, 30.03 µM): 45.29%

CN1CCN(c2ncnc3c2CCN(S(=O)(=O)C2CC2)CC3)CC1.O=C(O)C(F)(F)F
Percent Effect (30.3 µM, […]): -13.78%

CO[C@@H]1CCN(Cc2cnn(C)c2)[C@@H]2CN(Cc3cccnc3)C[C@@H]21.O=C(O)C(F)(F)F.O=C(O)C(F)(F)F.O=C(O)C(F)(F)F
Percent Effect (30 µM, 30.03 µM): -0.5656%

CC(C)NC(=O)c1cc2c(c3ccccc3n2C)n1C(=O)N(C)C
Percent Effect (30 µM, 30.03 µM): 61.67%

COCCCN(C)c1cc(C(F)(F)F)nc(-c2cccnc2)n1
Percent Effect (30 µM, 30.03 µM): 14.1%

COc1c(C)cnc(CN(C)C2CCCCC2)c1C
Percent Effect (30 µM, 30.03 µM): 75.58%

Cc1sc(CN)nc1-c1ccc(Cl)cc1.Cl
Percent Effect (30 µM, 30.03 µM): -33.68%

O=C(NCCCNc1ccc(C(F)(F)F)cn1)c1ccc(F)cc1
Percent Effect (10 µM): -67.47%

Cc1nc(CCN2CCC(Oc3ccccc3F)CC2)cs1
Percent Effect (30.3 µM, […]): -2.649%

Cc1nc(C)c(CCN2CCC(Oc3ccccc3F)CC2)s1
Percent Effect (30.3 µM, […]): 55.32%

Cc1nc(CCN2CCC(Oc3ccccc3F)CC2)c(C)s1
Percent Effect (30.3 µM, […]): 14.09%

O=C(O)C(F)(F)F.O=C(O)C(F)(F)F.O=C1NC2(CCN(Cc3ccsc3)CC2)CC1c1ccncc1 (centres undefined)
Percent Effect (30 µM, 30.03 µM): 34.47%

CC(C)n1c(=O)nc2n1C(=O)N(c1ccc(F)cc1)C2
Percent Effect (30 µM, 30.03 µM): 24.9%

COc1cc(Cl)cc(CN2CCCC(N3CCCC3)C2)c1OC (centres undefined)
Percent Effect (30 µM, 30.03 µM): -17.8%

c1sc(C2CCCCC2)nc1CN1CCn2c(nnc2C2CC2)C1
Percent Effect (30.3 µM, […]): 99.05%

c1cnc(-c2nc(CN3CCn4c(nnc4C4CC4)C3)cs2)nc1
Percent Effect (30 µM, 30.03 µM): 1.717%

c1sc(C2CCCC2)nc1CN1CCn2c(nnc2C2CC2)C1
Percent Effect (30 µM, 30.03 µM): -23.12%

Cc1ccc(C(=O)N2CCCC(c3[nH]ncc3S(C)(=O)=O)C2)s1 (centres undefined)
Percent Effect (30.3 µM, […]): -30.56%

Cc1csc(C(=O)N2CCCC(c3[nH]ncc3S(C)(=O)=O)C2)c1 (centres undefined)
Percent Effect (30.3 µM, […]): 68.17%

Cc1ccsc1C(=O)N1CCCC(c2[nH]ncc2S(C)(=O)=O)C1 (centres undefined)
Percent Effect (30.3 µM, […]): -15.29%

COCCN1CCC2(CC1)CN(C(=O)c1cccs1)CCO2.O=C(O)C(F)(F)F
Percent Effect (30.3 µM, […]): -16.53%

CN(C)CCO[C@H]1CN(C(=O)c2cccs2)[C@@H]2COC[C@H]12.O=C(O)C(F)(F)F
Percent Effect (30 µM, 30.03 µM): 4.197%

CCC(=O)Nc1ccc(C(C)Nc2nc3c(cnn3C)c(=O)[nH]2)cc1 (centres undefined)
Percent Effect (30.3 µM, […]): 99.39%

CC(Nc1nc2c(cnn2C)c(=O)[nH]1)c1ccccn1 (centres undefined)
Percent Effect (30.3 µM, […]): -31.46%

Cc1ccc(C(C)N(C)Cc2nc3c(cnn3C)c(=O)[nH]2)cc1 (centres undefined)
Percent Effect (30 µM, 30.03 µM): 18.7%

CC(C)Sc1ccc(C(C)Nc2nc3c(cnn3C)c(=O)[nH]2)cc1 (centres undefined)
Percent Effect (30.3 µM, […]): 62.45%

CC(Nc1nc2c(cnn2C)c(=O)[nH]1)c1ccc2c(c1)CCCC2 (centres undefined)
Percent Effect (30.3 µM, […]): 35.38%

CC(Nc1nc2c(cnn2C)c(=O)[nH]1)c1ccc(F)cc1 (centres undefined)
Percent Effect (30.3 µM, […]): -23.37%

CSCC[C@H](N)c1nnc(SCC(=O)Nc2ccc(Br)cc2)o1.Cl
Percent Effect (30 µM, 30.03 µM): -43.15%

CC(CNC(=O)c1ccc(F)cc1I)N1CCCC1 (centres undefined)
Percent Effect (30.3 µM, […]): 0.5476%

COCCC(=O)NCCn1nc(C2CCNC2)c2cccnc21.Cl (centres undefined)
Percent Effect (30.3 µM, […]): -11.01%

Cc1nc(CN2CCC(O)(c3ccccc3F)CC2)c2ccccn12.O=C(O)CC(O)(CC(=O)O)C(=O)O
Percent Effect (30.3 µM, […]): -5.12%

Cc1cccc(C)c1NC(=O)c1cc(S(N)(=O)=O)c(C)o1
Percent Effect (30 µM, 30.03 µM): -12.34%

CC1(C(=O)NCc2cccnc2Oc2ccc(F)c(F)c2)CCCNC1 (centres undefined)
Percent Effect (30 µM, 30.03 µM): -31.1%

Cn1cc(CNC(=O)NCCOc2ccc(F)c(F)c2)cn1
Percent Effect (30 µM, 30.03 µM): -10%

Cc1nc(C2(O)CCCNCC2)sc1CCOc1ccc(F)c(F)c1.Cl (centres undefined)
Percent Effect (30.3 µM, […]): 101.7%

Cc1nccc(CNC(=O)NCCOc2ccc(F)c(F)c2)n1
Percent Effect (30.3 µM, […]): 8.406%

Cc1cc(CNC(=O)NCCOc2ccc(F)c(F)c2)on1
Percent Effect (30 µM, 30.03 µM): -38.02%

CCC(CN1CCCC1)NC(=O)Cc1c(C)[nH]c2c(C)cc(C)cc12.O=C(O)CC(O)(CC(=O)O)C(=O)O (centres undefined)
Percent Effect (30.3 µM, […]): 9.843%

Cc1ccc(CN2CCCn3nnc(COCC4CC4)c3C2)s1.O=C(O)C(F)(F)F
Percent Effect (30 µM, 30.03 µM): 22.43%

CN(C)CCCN(Cc1ccco1)Cc1ccnn1C1CCCCO1.O=C(O)CC(O)(CC(=O)O)C(=O)O (centres undefined)
Percent Effect (30.3 µM, […]): -21.72%

O=C(O)C(F)(F)F.O=C(c1ccncc1)N1CCOC2(CCCN(c3nncs3)C2)C1 (centres undefined)
Percent Effect (30.3 µM, […]): -64.64%

CN(C)S(=O)(=O)N1CCC(c2cccc(Cc3ccccc3Cl)n2)CC1
Percent Effect (30.3 µM, […]): -38.96%

Cc1ccc(-c2nc(CN(Cc3cccs3)CC3CCCO3)no2)cc1 (centres undefined)
Percent Effect (10 µM): -10.74%
Percent Effect (30.3 µM, […]): 9.515%

Cc1ncoc1C(=O)N1C[C@H]2CCC[C@@]2(COCc2cccnc2)C1.O=C(O)C(F)(F)F
Percent Effect (30 µM, 30.03 µM): 18.22%

Cn1nnc2c1CCN(CC1CC1)C2COCc1ccccc1.O=C(O)C(F)(F)F (centres undefined)
Percent Effect (30 µM, 30.03 µM): 17.54%

CO[C@@H]1CC[C@H]2[C@H]1OCCN2Cc1ccc(F)c(F)c1.O=C(O)C(F)(F)F
Percent Effect (30.3 µM, […]): -7.78%

CC(C)NC(=O)N1CCOC2(CCCN(c3ncccc3F)C2)C1.O=C(O)C(F)(F)F (centres undefined)
Percent Effect (30.3 µM, […]): -41.85%
